Results published in PubChem BioAssay AID1456 (Vanderbilt High Throughput Screening Facility, 2008).
In all, about 190,000 compounds went through this assay and about 4,100 (2.2%) were called active. The sample as a whole holds a higher share of actives than the screen did. A number with no mark means an inactive call.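 How the source made its calls: active means thallium flux slope and its plate-corrected score both differing from the plate sample mean at a set confidence after two filtering rounds, in either direction; inactive means the rest.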

What follows are molecules tested against Solute carrier family 12 member 5 (Homo sapiens) (UniProt Q9H2X9) (assay: modulation of human KCC2 ion transport – cell-based, HEK293 KCC2, FluoZin-2 fluorescence, MLSMR, primary screen (AID 1456;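 further: slope of fluorescence scaled to starting intensity during 10 to 20 s after thallium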)). Settings: KCC2 cells, thallium flux FluoZin-2 fluorescence; at 10 µM.
Solute carrier family 12 member 5 (Homo sapiens), sequence (Q9H2X9 whole entry, looked up): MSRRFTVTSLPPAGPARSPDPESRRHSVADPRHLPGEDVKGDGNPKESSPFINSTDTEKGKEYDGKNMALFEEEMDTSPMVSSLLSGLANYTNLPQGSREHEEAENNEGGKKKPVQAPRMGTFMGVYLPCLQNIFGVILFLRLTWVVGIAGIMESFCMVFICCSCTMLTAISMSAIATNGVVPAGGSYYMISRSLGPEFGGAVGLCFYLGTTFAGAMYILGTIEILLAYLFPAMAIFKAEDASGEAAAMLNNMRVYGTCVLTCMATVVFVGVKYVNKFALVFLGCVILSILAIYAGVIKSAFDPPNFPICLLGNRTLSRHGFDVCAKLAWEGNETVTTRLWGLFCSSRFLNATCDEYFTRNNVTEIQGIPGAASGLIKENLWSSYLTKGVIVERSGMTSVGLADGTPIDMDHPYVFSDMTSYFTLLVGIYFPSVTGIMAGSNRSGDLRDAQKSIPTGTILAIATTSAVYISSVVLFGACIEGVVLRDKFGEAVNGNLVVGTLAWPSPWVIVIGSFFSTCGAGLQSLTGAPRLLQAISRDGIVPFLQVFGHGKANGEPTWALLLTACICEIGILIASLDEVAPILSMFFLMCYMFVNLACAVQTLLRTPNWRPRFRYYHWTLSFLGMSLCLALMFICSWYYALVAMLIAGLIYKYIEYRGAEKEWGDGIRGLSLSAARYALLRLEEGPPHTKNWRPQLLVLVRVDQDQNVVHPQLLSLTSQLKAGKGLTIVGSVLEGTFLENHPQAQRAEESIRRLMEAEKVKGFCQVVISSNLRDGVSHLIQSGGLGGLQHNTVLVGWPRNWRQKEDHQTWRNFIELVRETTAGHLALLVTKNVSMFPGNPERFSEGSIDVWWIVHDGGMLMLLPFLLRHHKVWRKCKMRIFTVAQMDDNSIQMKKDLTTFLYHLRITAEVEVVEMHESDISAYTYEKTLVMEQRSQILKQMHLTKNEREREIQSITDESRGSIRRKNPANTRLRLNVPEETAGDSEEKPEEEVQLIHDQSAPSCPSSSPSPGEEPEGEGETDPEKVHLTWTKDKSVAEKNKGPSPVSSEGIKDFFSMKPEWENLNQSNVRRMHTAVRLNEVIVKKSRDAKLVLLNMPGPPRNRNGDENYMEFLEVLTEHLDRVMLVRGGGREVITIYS

Compound | B-score of Tl+ flux slope (higher = more flux/activation; lower = inhibition)
COc1ccc(N2C(=O)CC(Nc3ccc(F)cc3)C2=O)c([N+](=O)[O-])c1 (stereo not given) | -1.31
CC(=O)c1ccc(S(=O)(=O)Nc2ccc(C(=O)NCC(c3ccccc3)N(C)C)cc2)cc1 (stereo not given) | 0.133
COc1ccc(C(=O)Nc2cccc(S(C)(=O)=O)c2)cc1 | -0.0335
CN(C)c1ccc(/C=C/C(=O)c2ccc(O)cc2)cc1[N+](=O)[O-] | -1.51
CCCCCC(=O)Nc1ccc(C(=O)N/N=C/c2ccc([N+](=O)[O-])cc2)cc1 | -0.55
C/C(CC(=O)NC(C)c1ccccc1)=N\NC(N)=S (stereo not given) | -0.13
Nc1ccc(N=Nc2ccccc2Cl)c(N)n1 | -0.811
CN(C)c1nc(=Nc2cccc(Cl)c2)ss1 | 87 (active)
CC(CC(=O)Nc1cc(C(F)(F)F)ccc1Cl)c1ccccc1 (stereo not given) | -1.96
CCn1cc(C(=O)NCCCN2CCCCCC2)c(=O)c2cc(S(=O)(=O)N3CCc4ccccc4C3)ccc21 | 0.575
O=C(Cn1c(-c2ccc(Cl)cc2)noc1=O)N1CCN(c2ccccc2F)CC1 | -4.49 (active)
COC(=O)c1cccnc1NC(=S)NC(C)C | 37.7 (active)
CC(=O)N1CCC(N(C(=O)Nc2ccc(Cl)cc2)C(C)C)CC1 | 0.402
CCOC(=O)Cc1cc(=O)[nH]c(/N=C(\N)Nc2ccc(OC)cc2)n1 | -0.288
NS(=O)(=O)c1ccc(NC2=CC(c3ccc(F)cc3)N(c3ccc(S(N)(=O)=O)cc3)C2=O)cc1 (stereo not given) | -4.18
O=C(N/N=C1\CCSC1)c1cc(Cl)ccc1O | 0.11
CC(=O)NC(=S)NNC(=O)c1ccc(Br)cc1 | 5.47 (active)
Cc1cc(OCCCN2CCN(Cc3ccccc3)CC2)ccc1[N+](=O)[O-] | -0.489
Cc1cccc(OCC(=O)Nc2ccccc2F)c1 | 0.917
Cc1nc2cc(NC(=O)Nc3cccc(F)c3)ccc2n1C | 0.703
CCc1c(SCCC(=O)O)nc2ccccc2c1C | 3.44 (active)
O=C(NCc1cccnc1)Nc1ccccc1F | 0.189
CNC(=S)NNC(=O)c1ccc(N(C)C)cc1 | 0.736
Cc1ccccc1Nc1c(-c2ccccc2)nc2ncccn12 | -0.0089

Compound | B-score of Tl+ flux slope (higher = more flux/activation; lower = inhibition)
Cc1ccc(C(=O)NNc2ncnc3ccccc23)cc1 | 0.377
CCOC(=O)C1=C(N)N2C(=O)C(C)SC2=C(C(=O)OCC)C1c1cc(OC)c(OC)c(OC)c1 (stereo not given) | -0.308
CC(C)(C)c1cc(C(=O)NN)n(Cc2ccc(Cl)cc2Cl)n1 | -0.315
COc1ccc(CCNC(=O)C(=O)NCC2CCNCC2)cc1OC | 0.52
COc1ccc(CCN2C(=O)N(c3ccc(OC)cc3)C(=O)C2CC(=O)Nc2ccc(OC)cc2)cc1 (stereo not given) | 0.0027
COC(=O)c1cc(S(=O)(=O)N2CCC(C(N)=O)CC2)oc1C | 0.506
CC(C)C[C@H](CO)Nc1nc(N(C)c2cccc(Cl)c2)c2ncn(C(C)C)c2n1 | -0.662
NC(=O)c1c(Nc2nc3c(F)cccc3s2)sc2c1CCCC2 | -0.0899
Cc1cc(-c2csc(N)n2)c(C)n1Cc1ccccc1 | 1.01
CCc1ccc(CCC(=O)Nc2ccc(S(N)(=O)=O)cc2)o1 | 1.49
COc1ccc2[nH]c(C(=O)Nc3ccccc3Cl)cc2c1 | 0.0923
COc1ccc(OCC(=O)N2CCN(C(=O)COc3ccccc3)CC2)cc1 | -0.137
CC(C)CNC(=O)COC(=O)/C=C/c1ccco1 | 0.238
O=C1/C(=C\c2ccsc2)NC(=S)N1c1ccccc1 | 11.5 (active)
S=c1[nH]nc(-c2ccncc2)n1/N=C/c1ccccc1Cl | 1.47
O=C(c1cccc(C(=O)N2CCc3ccccc32)n1)N1CCc2ccccc21 | 0.134
CN(CC(O)COc1ccc(S(=O)(=O)N2CCOCC2)cc1Cl)C1CCCCC1 (stereo not given) | 0.0176
CC(=O)NC(=S)Nc1ccc(NC(=S)NC(=O)c2ccc([N+](=O)[O-])cc2)cc1 | 0.484
Cc1ccc(N=Cc2c(O)n(-c3nccs3)c(=O)c3ccccc23)c(C)c1 | -6.91 (active)
COc1cc(NC(=O)c2ccccc2NS(=O)(=O)c2ccc(Cl)s2)cc(OC)c1 | -5.32 (active)
Cn1nccc1NC(=O)Nc1ccc(OC(F)(F)F)cc1 | -0.213
COc1ccc(OC)c(-n2c(-c3ccn[nH]3)n[nH]c2=S)c1 | -0.678
CN(C(=O)CSc1nnc(-c2c[nH]c3ccccc23)o1)C1CCS(=O)(=O)C1 (stereo not given) | -0.897
Cc1c(C)c(C)c2[nH]c(=S)[nH]c2c1C | 0.63

Compound | B-score of Tl+ flux slope (higher = more flux/activation; lower = inhibition)
COCCNC(=S)N1CCN(C)CC1 | 1.24
Cc1cc(C(=O)OCC(=O)Nc2nccs2)c2ccccc2n1 | -0.12
CCC1(C)Cc2c(sc3nc4n(c(=O)c23)CCCS4)CO1 (stereo not given) | -0.0542
NNC(=O)c1oc2nc(-c3ccccc3)cc(-c3ccco3)c2c1N | 0.0896
Cc1ccc(/C=N/NC(=O)CN2CCN(Cc3ccccc3)CC2)s1 | 0.187
Cc1cc(=O)[nH]c2nnnn12 | 0.843
CC(=O)NNC(=O)c1csc(Cc2c(Cl)sc3ccc(Cl)cc23)n1 | 13.6 (active)
CCCCOc1ccc(CON(C(C)=O)C(C)=O)cc1Cl | 0.181
C=CCn1c(SCc2csc(C)n2)nc2scc(-c3ccc(C)o3)c2c1=O | 0.11
O=C(Cn1cnc2cc([N+](=O)[O-])ccc2c1=O)NC(=O)NCc1ccccc1 | -0.182
Cc1cs/c(=N\N=C\c2ccc(O)cc2)n1Cc1ccco1 | -4.66 (active)
O=C(COC(=O)c1ccccc1SCC(=O)NC1CCCCC1)NC1CCCCC1 | 0.427
O=S(=O)(c1ccc(F)cc1)N1CCN(C(=S)NCc2ccco2)CC1 | -3.94 (active)
COc1ccc(N2C(=O)c3ccccc3NC2c2ccc(OC)c(CN3CCOCC3)c2)cc1 (stereo not given) | -0.152
O=C(NC(CC(=O)N1CCN(c2ccccc2)CC1)c1ccccc1)c1ccccc1Cl (stereo not given) | -2.77 (active)
CCOc1ccccc1C1CC(c2ccc(Cl)cc2)Nc2nc(N)nn21 (stereo not given) | -3.62 (active)
CCOC(=O)c1c(NC(=O)C2(C)Cc3ccccc3C(=O)O2)sc2c1CCCC2 (stereo not given) | 1.05
O=C(Nc1ccc2oc(-c3ccc4ccccc4c3)nc2c1)c1cccs1 | 0.746
COc1cc(NC(=O)c2cccnc2SC)cc(OC)c1 | 0.553
CN(C)CCn1c(=S)[nH]c2ccc(Cl)cc2c1=O | 4.34 (active)
Cc1sc2ncnc(Sc3nc4ccccc4s3)c2c1C | 2.96 (active)
CC1CCCCN1S(=O)(=O)c1ccc(S(=O)(=O)N(CC(=O)Nc2ccccc2)Cc2cccs2)cc1 (stereo not given) | 0.0298
CC1(C)CCSC(/C=C/c2ccccc2)=N1 | -1.21
COc1ccc(-n2c(=S)[nH]c3sc4c(c3c2=O)CCc2ccccc2-4)cc1 | 11.6 (active)

Compound | B-score of Tl+ flux slope (higher = more flux/activation; lower = inhibition)
O=C(CSc1nnnn1-c1ccc(O)cc1)N1N=C(c2ccc3ccccc3c2)CC1c1ccccc1 (stereo not given) | 0.186
CCc1c(C)nc2c(-c3ccccc3)c(C)nn2c1Nc1ccc(NC(C)=O)cc1 | 0.635
Cc1onc(-c2ccccc2)c1C(=O)NNC(=S)NC(=O)c1ccc(F)cc1 | 8.51 (active)
O=C1Cc2ccccc2Sc2ccc(Cl)cc21 | 0.587
Cc1ccc(COc2ccc(C(=O)NN)cc2)cc1 | -0.198
CC(=O)c1cccc(S(=O)(=O)N2CCC(n3nnc4cc(F)ccc43)CC2)c1 | -0.212
Cc1ccc(C(=O)NC(=S)NCc2cccnc2)cc1 | 1.21
CCOC(=O)NNC(=O)c1ccc(Cl)cc1 | 0.095
O=C(Nc1ccc(S(=O)(=O)N2CCOCC2)cc1)c1ccc2ncsc2c1 | 0.51
CC(=O)OCCOCn1cnn2c(=O)c(Br)c(C)nc12 | 0.438
COc1ccc2cc(CCl)c(Cl)nc2c1 | 0.0416
COc1ccc(CN2CCNC(=O)C2CC(=O)N(C)Cc2ccccn2)cc1OC (stereo not given) | -0.00917
COc1ccc(CC2(CO)CCN(Cc3cnn(C)c3)CC2)cc1 | 0.00537
O=C(Nc1cn(-c2ccccc2)nc1-c1ccccc1)c1ccccc1 | -1.74
CN(C)C(=O)c1nc2ccc(Cl)cn2c1CNCc1cccc(OC(F)(F)F)c1 | -0.562
O=C(O)CCN(Cc1ccccc1)S(=O)(=O)c1c(Cl)cccc1Cl | -6.63 (active)
COc1ccc2c(c1)c1ncn(Cc3ccccn3)c(=O)c1n2C | -0.189
COc1cc(SC#N)ccc1N=Cc1c(C)[nH]n(-c2ccc(C)cc2)c1=O | 0.0406
CCC1=C/C(=C\c2ccc3c(c2)OCO3)C(=O)S1 | -8.87 (active)
O=C(Nc1ccncc1)c1ccccc1[N+](=O)[O-] | 1.37
CNC(=O)c1cc2c(ccc3ccccc32)oc1=N | -0.785
CCn1c(CSCc2c(Cl)cccc2Cl)n[nH]c1=S | -0.136
NC(=O)N1CCc2ccccc21 | 0.799
